PubChem BioAssay AID593 (National Center for Advancing Translational Sciences (NCATS), 2007)
About 540 (0.92%) of roughly 59,000 compounds were called active. Another 33% or so got no clear call; they are omitted. Rule as the data show it: active = max fluorescein-equivalent concentration above about 10 nM; inconclusive = between about 1.1 nM and that limit; inactive = weaker than that. Many of the other results were omitted from the sample, so actives are more common in it than they were.

Experiment: qHTS Assay for Spectroscopic Profiling in Fluorescein Spectral Region
Conditions: Compound autofluorescence, 480/540 nm; max fluorescein-equivalent concentration: stronger effect = higher value; outcome: fluorescein-equivalent
Excerpt: NIH Molecular Libraries Screening Centers Network [MLSCN]
NIH Chemical Genomics Center [NCGC]
Occasionally, the artifactual effect may originate from the compound's own spectral or other biophysical properties which generally tend to track its assay concentration. Pre-screening/profiling the library with respect to the compounds' spectral properties should help one exclude false positives early on. While the most informative fluorescent profiling data set is obtained by performing a full excitation and emission scan of each well by using a monochromator-based plate reader, such an approach is practical only on a very limited scale as scanning each well requires long time. An alternative approach, applied here, is to perform plate reader scans using selected excitation and emission wavelength pairs to generate a multidimensional relational database that correlates compound concentration and the respective relative fluorescence intensity at a given wavelength set. A standard curve of fluorescein present on each plate as six-point concentration series, was used to compute a normalized fluorescence response, termed dye-equivalent concentration, for each compound at each concentration.
NCGC Assay Protocol Summary:
100 mM Tris buffer, pH 8.0
The wells in columns 1 through 4 of a Kalypsys polypropylene 1536-well compound plate were filled with standard solutions of fluorophore corresponding to the spectral region of interest. Solutions of Fluorescein were placed in the following wells: Q1, R1: 3 mM, Q2, R2: 300 uM, Q3, R3: 30 uM, Q4, R4: zero (DMSO), S1, T1: 3 uM, S2, T2: 900 nM, S3, T3: 300 nM, S4, T4: zero (DMSO).
Six uL of buffer were dispensed to 1536-well Greiner black plates. Compounds and dye standards (23 nL) were transferred via Kalypsys PinTool. The plates were incubated for 15 min at room temperature, and then read on ViewLux (Perkin-Elmer) High-throughput CCD imager using 480 nm and 540 nm excitation and emission filter set.
Keywords: NIH Roadmap, MLSCN, MLI, MLSMR, qHTS, NCGC, Fluorescein, Fluorescent Profiling.

SMILES | max fluorescein-equivalent concentration
CCN1C[C@@]2(COC)CC[C@H](OC)[C@]34[C@@H]1[C@]1(OCO[C@@]15C[C@@H](OC)C1C[C@H]3[C@H]5[C@@H]1OC)[C@H](O)[C@@H]24 | inactive
CN1C2C=C(N(C(=O)c3ccc(Cl)cc3)c3ccccc3)CC1CC2 (stereo not given) | 10 nM (active)
COc1ccc(-c2nc(CS(=O)CC(=O)N3CCC4(CC3)OCCO4)c(C)o2)cc1 (stereo not given) | inactive
CC(C)CCC1(CCN)C(=O)NC(=O)NC1=O | inactive
CCC(=NCc1ccco1)c1c(O)n(Cc2ccccc2)c(=O)[nH]c1=O | inactive
